Data from PubChem BioAssay AID504766 (The Scripps Research Institute Molecular Screening Center, 2011).
The whole screen tested about 340,000 compounds, of which about 3,400 (1%) were called active. This is one part of a sample in which actives are shown more often than they occur.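 The calls were made as follows: active = inhibition above the mean over all tested compounds plus 3 SD (cut at about 4.2% in these data); inactive = the rest.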

Target: Nuclear receptor subfamily 0 group B member 1 (Homo sapiens) (UniProt P51843)
Sequence (P51843 207-470 limits assumed): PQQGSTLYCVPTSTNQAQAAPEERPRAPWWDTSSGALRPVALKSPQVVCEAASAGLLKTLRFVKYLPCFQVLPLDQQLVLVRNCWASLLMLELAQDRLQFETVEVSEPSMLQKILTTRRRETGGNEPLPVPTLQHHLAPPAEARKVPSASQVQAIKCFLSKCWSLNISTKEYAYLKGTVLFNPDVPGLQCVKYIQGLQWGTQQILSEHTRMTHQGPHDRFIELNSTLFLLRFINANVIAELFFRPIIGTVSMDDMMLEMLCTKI
Experiment: DAX1 (NR0B1) inhibitors, primary screen, cell-based, HEK293, Gal4-DAX1, luciferase luminescence (AID 504766);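 also: 0% = DAX1-transfected cells with DMSO and 100% = empty-vector control cells with DMSO; inhibition shows as a rise in luminescence from relieved DAX1 repression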
Details: HEK293 Gal4-DAX1 luciferase reporter, at 6.75 µM, active compounds read high

Compound	inhibition
O=C(CSc1ccc(Cl)cc1)NC1CC1	0.27% (inactive)
COc1ccc2nc(SCc3ccccc3)nc(C)c2c1	4.59% (active)
Cc1cc2cc3n(c2nn1)N=C(Cl)CC3	1.28% (inactive)
CN1CCc2c(sc3c2c(NCc2ccco2)nc2nnnn23)C1	5.18% (active)
CSc1ncnc2c1ncn2CCCNCc1ccco1	0.14% (inactive)
CCC(C)(C)NC(=O)C(c1ccc(O)cc1)N(C(=O)Cn1nnc2ccccc21)c1ccc(NC(C)=O)cc1 (configuration not stated)	0.14% (inactive)
COc1ccc(C(C)(C)C)cc1NC(=O)CN(C)C1=NS(=O)(=O)c2ccccc21	0.35% (inactive)
COCCCn1c(C(=O)NC2CCCCC2)cc2c(=O)n3cccc(C)c3nc21	-1.22% (inactive)
COc1ccc(S(=O)(=O)N2CCN(CC(=O)N3CCNC3=O)CC2)cc1OC	0.75% (inactive)
COc1ccc(C2Nc3ccccc3C(=O)N2c2ccc(F)cc2)cc1Cn1nnc2ccccc21 (configuration not stated)	-0.72% (inactive)
CCc1cc(C(=O)N(CC)CC(=O)Nc2c(F)cccc2F)sc1C	1.94% (inactive)
O=[N+]([O-])c1ccc2c(c1)C(O)n1nc(-c3ccccc3)nc1S2 (configuration not stated)	6.7% (active)
O=C(COC(=O)c1ccc(F)cc1)NCCCc1ccccc1	1.34% (inactive)
Cc1cc(-c2nc(C)c(-c3nnc(SCC(=O)Nc4ccccc4)n3C)s2)no1	-0.43% (inactive)
Clc1ccc(Nc2ccc3ccccc3n2)cc1	5.5% (active)
Cc1cccc(C)c1NC(=O)CNC(=O)c1ccc(N2CCOCC2)c([N+](=O)[O-])c1	0.52% (inactive)
O=S1(=O)CCN(Cc2ccccc2)CC1	-0.64% (inactive)
CCOc1cc(/C=N/NC(=O)c2c(C)nc3ccc(Cl)cn23)ccc1O	0.71% (inactive)
Cc1ccc(S(=O)(=O)NN=C2CC(C)(C)CC(=O)C2(C)C)cc1	1.47% (inactive)

Compound	inhibition
Cc1cnc(C(=O)OCC(=O)NCCCc2ccccc2)cn1	8.25% (active)
CC1=C(C(=O)N2CCOCC2)CC(CC(=O)NCCN2CCOCC2)C(=O)N1CCC1=CCCCC1 (configuration not stated)	1.93% (inactive)
COc1ccc(C(=O)OCC(=O)NCC2CCCO2)cc1[N+](=O)[O-] (configuration not stated)	4.91% (active)
Cc1ccc2cccc([N+](=O)[O-])c2n1	0.58% (inactive)
Cc1ccc(C(=O)OC2CCCN(C)C2)cc1 (configuration not stated)	1.89% (inactive)
COC(=O)/C=C/C(=O)NCc1ccco1	1.74% (inactive)
COC(=O)c1sccc1NC(=O)c1ccc(Cl)cc1	0.77% (inactive)
CC(=O)c1ccc(S(=O)(=O)NCc2nnnn2-c2ccccc2)cc1	0.03% (inactive)
COc1ccc(OC)c(/C=C/C(=O)OCC(=O)Nc2ccc3c(c2)OCCO3)c1	0.21% (inactive)
CCOC(OCC)c1ccc(/C=C\c2nccc(N)n2)cc1	4.34% (active)
COc1ccc(N(CC(=O)Nc2cccc3ccccc23)S(C)(=O)=O)c(OC)c1	-0.73% (inactive)
C[C@@H]1CN([C@@H](C)CO)C(=O)c2c(c3ccccc3n2C)-c2ccccc2CO[C@H]1CN(C)C(=O)C1CC1	0.47% (inactive)
COc1ccc(NC(=O)c2cc(=O)[nH]c3ccccc23)cc1S(=O)(=O)N1CCOCC1	1.51% (inactive)
CC(=O)c1ccc(NC(=O)CSC(=S)N2CCCC2)cc1	-0.17% (inactive)
COc1ccc(NC(=O)C[C@H]2C(=O)N(CCc3ccccc3)C[C@@H]2C)cc1	0.1% (inactive)
O=C(Nc1ccc2c(c1)OCO2)c1ccc(N2C(=O)c3ccccc3C2=O)cc1	0.86% (inactive)
N#Cc1ccc(C2N=C(c3ccccc3)NO2)cc1 (configuration not stated)	4.58% (active)
COc1ccc(OCc2n[nH]c(=S)n2N)cc1	0.95% (inactive)
C[C@H]1NS(=O)(=O)c2cc(Cl)ccc2O[C@@H]1c1ccccc1	-0.34% (inactive)

Compound	inhibition
O=C(CN1CCN(C(=O)c2ccco2)CC1)Nc1ccc(Cl)c(C(F)(F)F)c1	-0.99% (inactive)
C[C@H]1CN([C@@H](C)CO)C(=O)CCCn2cc(nn2)CO[C@@H]1CN(C)S(=O)(=O)c1ccc(-c2ccccc2)cc1	0% (inactive)
CC(=O)Nc1cccc(-c2csc(Nc3cccc(C)n3)n2)c1	4.29% (active)
CC(C)CC1C(=O)N(Cc2cn(Cc3ccco3)nn2)CCS(=O)(=O)N1Cc1ccc(-c2ccc(Cl)c(Cl)c2)cc1 (configuration not stated)	-1.34% (inactive)
Nc1nnc(SCC(=O)Nc2ccc3nc(SCC(=O)Nc4ccccc4)sc3c2)s1	-3.13% (inactive)
O=C(NCCN1CCOCC1)C1CCN(S(=O)(=O)c2ccccc2)CC1	4.19% (inactive)
COc1ccc(C(=O)OCC(=O)NCCCc2ccccc2)cc1OC	-0.04% (inactive)
COc1cc2sc(C)nc2cc1C	-1.73% (inactive)
CC1=C(C(=O)Nc2cccc(C(=O)NCC(C)c3ccccc3)c2)SCCO1 (configuration not stated)	3.58% (inactive)
CCCCN1C[C@H](c2ccc(Br)cc2)[C@@H](CC(=O)Nc2ccc(Br)cc2)C1=O	-0.08% (inactive)
COc1ccc(C(C(=O)NC(C)(C)C)N(C(=O)Cn2nnc3ccccc32)c2ccc(C(C)=O)cc2)cc1O (configuration not stated)	5.46% (active)
O=C(Cn1c(=S)nc2ccccn21)N1CCc2ccccc2C1	1.21% (inactive)
Cn1c(=O)n(C)c2cc(C(=O)Nc3ccc4c(c3)OCO4)ccc21	13.2% (active)
COc1ccc(Cl)cc1NC(=O)CN(C)C(=O)c1cn(-c2ccccc2)nc1-c1cccs1	-0.65% (inactive)
CC(C)n1ncc2c(C(=O)N3CCN(Cc4cccs4)CC3)cc(C3CC3)nc21	-1.38% (inactive)
COc1ccc(Cl)cc1C(=O)Nc1ccc(N(C)C(C)=O)cc1	-0.13% (inactive)
COc1cc2c(cc1OC)C(=O)NCC(C)(C)O2	4.35% (active)
CCOC(=O)N1CCN(Cc2nc(Cc3cccc(C(F)(F)F)c3)no2)CC1	4.88% (active)
O=C(COC(=O)c1ccc(S(=O)(=O)Nc2ccccc2)cc1)NCC1CCCO1 (configuration not stated)	-0.38% (inactive)
